GDH-TPI counter – GDH-TPI coupling enzyme inhibitors, primary screen, artefact control for M. tuberculosis FBA inhibitor project, biochemical, absorbance, full deck; AID 588335, 2011; GDH-TPI coupled enzyme counterscreen, NADH absorbance; actives 1.2% (n = 360,000); inhibition, % at 4.8 µM; in the data active means inhibition above about 30%
BoNT-F LC inh – BoNT/F light chain protease inhibitors, primary screen, biochemical, flow cytometry, MLPCN library; Botulinum neurotoxin type F light chain protease (Clostridium botulinum); Multiplex microsphere protease cleavage assay; actives 0.22% (n = 360,000); inhibition, % at 10 µM; in the data active means inhibition above about 35%, passing the limit was not always enough; inconclusive means no clear call, values can overlap the other calls
Anthrax LF prot – Bacillus anthracis LF protease inhibitors, primary screen, biochemical, multiplex microsphere, MLPCN library; Lethal factor (Bacillus anthracis), P15917; multiplex microsphere protease cleavage assay; inhibition, % at 10 µM; actives 0.12% (n = 360,000); AID 588501, 2011
BoNT-A LC inh2 – BoNT/A light chain protease inhibitors, primary screen, biochemical, flow cytometry, MLPCN library. AID 588499, 2011. actives 0.17% (n = 360,000). Botulinum neurotoxin type A light chain protease (Clostridium botulinum A str. ATCC 3502). multiplex microsphere protease substrate cleavage. inhibition, % at 10 µM
Autofluor counter – compound fluorescence in toxin protease inhibitor counterscreen. AID 624483. actives 3.1% (n = 360,000). compound autofluorescence counterscreen, microsphere flow cytometry; stronger effect = higher value. fluorescence intensity (concentration not given with the values); in the data active means fluorescence intensity above about 16000; inconclusive means no clear call, values can overlap the other calls
Mtb FBA inh – Mtb FBA enzyme inhibitors, primary screen, biochemical, fluorescence, strain H37Rv | Fructose-bisphosphate aldolase (Mycobacterium tuberculosis (strain ATCC 25618 / H37Rv)), … | purified M. tuberculosis FBA, fluorescence read-out | inhibition, % at 1 µM | actives 2.3% (n = 360,000); in the data active means inhibition above about 27%
Target sequence (P9WQA3 whole entry, looked up): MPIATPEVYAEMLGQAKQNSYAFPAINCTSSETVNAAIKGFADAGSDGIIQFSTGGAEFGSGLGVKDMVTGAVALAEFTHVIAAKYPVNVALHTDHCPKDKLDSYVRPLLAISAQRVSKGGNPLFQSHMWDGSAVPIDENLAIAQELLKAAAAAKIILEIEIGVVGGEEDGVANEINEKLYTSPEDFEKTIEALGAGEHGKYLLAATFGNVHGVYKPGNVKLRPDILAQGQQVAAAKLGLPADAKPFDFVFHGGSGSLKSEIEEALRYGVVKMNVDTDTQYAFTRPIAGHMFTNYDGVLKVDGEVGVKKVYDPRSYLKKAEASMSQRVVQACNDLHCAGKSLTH
Of the large screens only hits and unclear results are named; the others gave an inactive call. Shown are actives, neighbours in structure and some others; about 6.6% of the full set was active somewhere. Unless noted, no stated cut-off is given here; in the data, active means inhibition above about 30%; inconclusive means no clear call, values can overlap the other calls; inactive means below that.

CN(C)c1ccc(C(=O)Nc2ccc(S(=O)(=O)Nc3nccs3)cc2)cc1	GDH-TPI counter 38
Cc1ccc(N2C(=O)NC(=O)/C(=C/c3ccc(OC(=O)c4cccs4)cc3)C2=O)cc1	BoNT-A LC inh2 inconclusive, Autofluor counter 24767
CCOC(=O)CCCCCC(=O)Nc1ccc2c(c1)C(=O)N([C@@H](C)CO)C[C@@H](C)[C@H](CN(C)S(=O)(=O)c1cccs1)OCCCC[C@H](C)O2	none
Cn1cc(C(=O)C(=O)N2CCOCC2)c2ccccc21	GDH-TPI counter 31
CN(C)c1ccc(/C=N/NC(=O)c2cccc(N3CCCC3=O)c2)cc1	GDH-TPI counter 46
COc1ccc(C(=O)COc2ccc(F)cc2)c(O)c1	none
CC1=CS/C(=C(/C#N)C(=O)N2CCOCC2)N1c1ccccc1	GDH-TPI counter 32
CCCCN1CC[C@@H]2C=CC[C@H](C(=O)OC)[C@@H]2C1=O	none
COc1ccc(C(=O)CSc2nnc(-c3cc4ccccc4cc3O)n2Cc2ccco2)cc1	Autofluor counter 23275
COc1ccc2cc3cc(C(=O)NCCN4CCN(Cc5ccccc5)CC4)oc3nc2c1	Mtb FBA inh active
COc1ccc(-c2cc3c(c4c2ccn4C)C2CCC3O2)cn1 (stereo not drawn)	none (no result: GDH-TPI counter)
CCN(C(=O)COC(=O)c1ccccc1NCCO)c1cccc2ccccc12	Mtb FBA inh 114
COCc1c(C(=O)N/N=C/c2ccc(C)o2)nnn1-c1nonc1N	GDH-TPI counter 38
OCC[C@@H]1NCc2cc(CO)cc(-c3ccccc3)c21	none
O=C(CN1C(=O)c2ccccc2S1(=O)=O)c1ccc(O)c(O)c1	GDH-TPI counter 59 (no result: BoNT-F LC inh, Anthrax LF prot, BoNT-A LC inh2, Autofluor counter)
COc1cccc(C(=O)N(CN2CCCC2=O)c2cccc(Cl)c2)c1OC	Autofluor counter 16669
Nc1nnnn1/N=C/c1ccc(O)cc1	none
NC(=O)CSc1nnnn1-c1ccc(OC(F)(F)F)cc1	BoNT-A LC inh2 inconclusive, Autofluor counter 23160
CC(=O)Nc1cccc(-c2cc(C)c3cc4c(cc3n2)OCO4)c1	GDH-TPI counter 32
C=CCOc1ccc(CNCC2CCCO2)cc1 (stereo not drawn)	none
COCCNC(=O)C1CCCN(S(=O)(=O)c2c(C)noc2/C=C/c2cccs2)C1 (stereo not drawn)	none
COc1ccc(CCC(=O)N2CCCc3ccccc32)cc1	none
CCC1=C(OC(=O)N(CC)CC)N2C(=O)OC(=NCCc3c[nH]c4ccccc34)[C@]2(Cc2ccccc2)[C@H]2C1=CC[C@H]1C(=O)NC(=O)[C@H]12	none
CC(=O)Nc1ccc(S(=O)(=O)NCCC(=O)N2CCN(C(c3ccccc3)c3ccccc3)CC2)cc1	Anthrax LF prot inconclusive, Autofluor counter inconclusive
COC(=O)[C@H](Cc1ccccc1)NC(=O)N1CCN(Cc2ccccc2)CC1	Autofluor counter 23718
CCc1ccc(CNc2ccc3c(c2)ncn3C)cc1	Autofluor counter 21662
CCOC(=O)c1c(NC(=O)COC(=O)c2ccccc2NC)sc(C(=O)N(C)C)c1C	none
C/C=C(\C)CN1CCc2cc(OC)c(OC)cc2C1	Autofluor counter 24105
CC(=O)c1ccc(N2CCN(C(=O)c3cccs3)C(C)C2)c(F)c1 (stereo not drawn)	none
N#Cc1nc(-c2ccc(F)cc2)oc1N1CCCC1	Mtb FBA inh 113
Cc1ccccc1NC(=O)c1ccccc1O	Autofluor counter 22757
Cn1nc(C(=O)NCc2cccs2)c2ccccc2c1=O	none
